In PubChem BioAssay (Tox21):
Results filed as inconclusive are left out. Activity calls are given as the source filed them. Calls come from the whole dose curve; as a rule, active = well fitted cell-killing curve with a large enough effect in the repeat runs; inconclusive = weak or mixed curves, or effect the other way; inactive = no such curve, though single readings can be large or run the other way.

Assay: qHTS assay to identify small molecule agonists of the farnesoid-X-receptor (FXR) signaling pathway - cell viability counter screen (AID 743218); note: nearly all actives have a fitted effect of over 45% in size
Settings: FXR-bla HEK293T viability, CellTiter-Glo luminescence, 16 h; series mostly up to 62.6 µM
Description: U.S. Tox21 Program National Center for Advancing Translational Sciences [NCATS] NIH Chemical Genomics Center [NCGC] U.S. Environmental Protection Agency [EPA] National Institutes of Environmental Health Sciences [NIEHS] National Toxicology Program [NTP] U.S. Food and Drug Administration [FDA] Tox21 Assay Overview: The farnesoid-X-receptor (FXR), a nuclear hormone receptor, is highly expressed in liver, intestine, kidney and adrenal cortex. Natural ligands of FXR are the bile acids (Cholic acid, Chenodeoxy cholic acid etc). FXR is an important regulator of diverse metabolic pathways, including the bile acid homeostasis, lipid and glucose metabolisms. FXR regulates the expression of target genes by binding either as a monomer or as a heterodimer with the retinoid X receptor (RXR). Numerous studies have reported that FXR exerts protective function during cholestasis, diabetes, liver regeneration, and cancer. To identify compounds that activate FXR signaling, GeneBLAzer FXR-UAS-bla HEK 293T cell line (Invitrogen, Carlsbad, CA) containing a beta-lactamase reporter gene under the control of a UAS response element was used to screen the Tox21 10K compound library. The cytotoxicity of the Tox21 compound library against the FXR-bla cell line was tested in parallel by measuring the cell viability using CellTiter-Glo assay in the same wells.
Tox21 Assay Protocol Summary: FXR-bla cells were dispensed at 5000 cells/5uL/well in 1536-well black wall/clear bottom plates using a Multidrop Combi (Thermo Fisher Scientific, Waltham, MA) dispenser. After the assay plates were incubated at 37 C and 5% CO2 for 5 h, 23 nL of compounds dissolved in DMSO, positive controls or DMSO only was transferred to the assay plate by a Pintool station (Kalypsys, San Diego, CA). The assay plates were incubated at 37C for 16 h. After 1 uL of LiveBLAzerTM B/G FRET substrate was added using a Bioraptr Flying Reagent Dispenser (FRD) workstation (Beckman Coulter, Indianapolis, IN), the plates were incubated at room temperature for 2 h, and fluorescence intensity was measured by an Envision plate reader (PerkinElmer, Shelton, CT). For cell viability readout that measures cytotoxicity, 4uL/well of CellTiter-Glo reagent was added into the assay plates using a Bioraptr FRD. After 30 min incubation at room temperature, the luminescence intensity in the plates was measured using a ViewLux plate reader (PerkinElmer).
% is set by controls: 0 for no effect and ±100 for the full control effect.

Structure (SMILES) | outcome | viability change, negative = cytotoxic
COc1cc(/C=C/C(N)=O)cc(OC)c1OC | inactive | 
c1ccc2cnccc2c1 | inactive | 
CC(O)COC(C)(C)C (stereo not given) | inactive | 
COC(=O)c1cc(Cl)cc(Cl)c1 | inactive | 
CCCCCCCCCCCCCCCCCCOCCO | inactive | 
C=CCN1C[C@H](C(=O)N(CCCN(C)C)C(=O)NCC)C[C@@H]2c3cccc4[nH]cc(c34)C[C@H]21 | inactive | 
CC(C)[C@H]1CC[C@H](C)C[C@@H]1O | inactive | 
CCOc1ccccc1OCC1CNCCO1 (stereo not given) | inactive | 
CC(O)CC(C)O (stereo not given) | inactive | 
N#CCC(=O)NN | inactive | 
CCC[C@@H]1C[C@@H](C(=O)N[C@@H]([C@H]2O[C@H](SC)[C@H](O)[C@@H](O)[C@H]2O)[C@@H](C)O)N(C)C1 | inactive | 
CC1(C)CC(OC(=O)CCCCCCCCC(=O)OC2CC(C)(C)NC(C)(C)C2)CC(C)(C)N1 | inactive | 
CSc1cnccn1 | inactive | 
O=NN(CCCl)C(=O)NC1CCCCC1 | inactive | 
N[C@@H](CSCCCO)C(=O)O | inactive | 
Cc1cc(-c2ccccc2)nnc1NCCN1CCOCC1 | inactive | 
CO[C@@]1(NC(=O)Cc2cccs2)C(=O)N2C(C(=O)O)=C(COC(N)=O)CS[C@@H]21 | inactive | 
CCC(C(=O)OCCN1CCOC(c2ccccc2)C1C)c1ccccc1 (stereo not given) | inactive | 
CCC/C=C(\C=O)CC | inactive | 
N[C@@H](Cc1ccc(O)cc1)C(=O)O |  | -2.1% [at 13.2 µM] (inactive)

Structure (SMILES) | outcome | viability change, negative = cytotoxic
OCC(O)CN1CCN(c2ccccc2)CC1 (stereo not given) | inactive | 
CCCCCCCCCCCCCCCCCC#N | inactive | 
CC(C)c1ccc(C=O)cc1 | inactive | 
CCCCCC/C=C/C(=O)OC | inactive | 
CC1c2ccccc2CN1NC(=O)c1ccc(Cl)c(S(N)(=O)=O)c1 (stereo not given) | inactive | 
Cn1nnc2c(C(N)=O)ncn2c1=O | inactive | 
Nc1nnnn1-c1ccccc1 | inactive | 
CCCC(=O)Nc1ccc(OCC(O)CNC(C)C)c(C(C)=O)c1 (stereo not given) | inactive | 
CC(C)COC(=O)c1ccccc1 | inactive | 
CC(=O)OC1CCCCC1C(C)(C)C (stereo not given) | inactive | 
CC(=O)OCC(=O)Nc1cc(C#N)cc(NC(=O)COC(C)=O)c1Cl | inactive | 
CCC(C)C(C)=O (stereo not given) | inactive | 
N#Cc1ccccc1O | inactive | 
CCOC(=O)CC1(C)OCC(C)O1 (stereo not given) | inactive | 
C=C(C)[C@@H]1CC=C(C)CC1 | inactive | 
CC12CCC(C1)C(C)(C)C2O (stereo not given) | inactive | 
CCCCCc1cccc(=O)o1 | inactive | 
OC1OCCOC1O (stereo not given) | inactive | 
Cc1ccc(C(C)NC(=O)[C@@H](NC(=O)OC(C)C)C(C)C)cc1 (stereo not given in full) | inactive | 
C=C(C)c1cccc(C(C)(C)N=C=O)c1 | inactive | 
